Results published in PubChem BioAssay.

target: Carbonic anhydrase 2 (Homo sapiens) (UniProt P00918); experiment: compounds binding carbonic anhydrase 2 – biochemical, small-molecule microarray, Alexa647-labelled CAII, profiling panel (AID 1122); settings: CAII-A647 binding fluorescence, higher = more signal

Compound	composite z-score
C=CCNC(=O)[C@H]1[C@@H]2C(=O)O[C@@H](c3ccccc3)[C@@H](c3ccccc3)N2[C@@H](c2ccc(OCCO)cc2)[C@]12C(=O)Nc1ccc(C#CCC(C(=O)OC)C(=O)OC)cc12	0.328
C=CCN1Cc2ccccc2[C@@H]2OC(c3ccc(OCCCO)cc3)=N[C@]2(CCS(=O)(=O)c2ccccc2)C1=O	0.254
C[N+](C)(C)CCCC[C@@H]1NC(=O)[C@H]2C[C@@H](C(=O)NCCCCCCNC(=O)CS)[C@@H](c3ccc(O)cc3)N2C1=O	0.501
CC(=O)Nc1cc(Br)ccc1C(=O)NCc1ccccc1	0.23
O=C1C2C=CC(C(O)c3ccc4c(c3)OCO4)N(Nc3ccc([N+](=O)[O-])cc3)C2C(=O)N1c1ccccc1 (configuration not stated)	0.699
COc1ccc(C(O)C2C=CC3C(=O)N(C)C(=O)C3N2N(c2ccccc2)c2ccccc2)c2ccccc12 (configuration not stated)	0.677
COc1cc2c(cc1O)C=[N+](Cc1cc3c(cc1Br)OCO3)CC2	0.844

tested on: not listed separately; experiment: COS7 lysate on small-molecule microarray, probe aHis, 635 nm (AID 1123); settings: COS7 cell lysate, fluorescence, higher = more signal;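 further: z-score combines 667nm fluorescence intensity with signal-to-noise per printed compound spot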

Compound	composite z-score
CC(C)N1CC=CC23O[C@@H]4C=CCOC(=O)[C@@H]4[C@H]2C(=O)N(CCCCCO)[C@@H]3C1=O (some centres not stated)	1.64
[N-]=[N+]=Nc1ccccc1C[C@@]1(C(=O)N2CCCCC2)N=C(c2ccc(OCCCO)cc2)O[C@@H]1c1ccccc1	2.37
OCC1C=C(/C=C/c2ccccc2)CN1Cc1ccccc1Br (configuration not stated)	0.672
C=CC[C@@]1(C(=O)N2CCCCC2)N=C(c2ccc(OCCCO)cc2)O[C@@H]1c1ccccc1N=[N+]=[N-]	2.41
CO[C@H]1O[C@H](CO)[C@@H](OC(=O)Nc2ccc(Oc3ccccc3)cc2)[C@H](OC(=O)Nc2ccc3c(c2)OCO3)[C@@H]1OC(=O)Nc1ccc2c(c1)OCO2	2.02
COCCOC(=O)N1C(=O)[C@@]2(c3ccccc31)[C@H](C(=O)N1CCc3cc(OC)c(OC)cc3C1)[C@H]1C(=O)O[C@H](c3ccccc3)[C@H](c3ccccc3)N1[C@@H]2c1ccc(O)cc1	2.19
CCCCC(=C=CC[C@@H](O)c1cccc(OCCO)c1)C[C@@H](O)c1ccccn1	0.617
CCOC(=O)C[C@H]1[C@H](OC(=O)c2cc3ccccc3oc2=O)[C@@H](NC(=O)CC(C)C)c2cc(OCCCO)ccc2N1C(=O)c1ccccc1	0.614
CC(C)(C)OC(=O)CC[C@@]1(C(=O)N2CCCCC2)N=C(c2ccc(OCCCO)cc2)O[C@@H]1c1ccccc1	2.59
Cc1ccc(S(=O)(=O)N2C[C@@H](C(=O)O)[C@H](Sc3ccccc3)C[C@H]2c2ccccc2)cc1	1.99
O=C1[C@H]2C=C(Br)[C@H](C[C@@H]2OCCCCCCO)[C@@]12CO2	-0.469
COc1ccc(C(=O)Nc2cccc(CN3C(=O)[C@]4(O[C@H](CCn5cc(CCO)nn5)[C@@H]([Si](C)(C)c5ccc(OC)cc5)[C@@H]4C)c4ccccc43)c2)cc1	0.98
C=C[C@H](C)[C@@H](OC(=O)Nc1ccc(SC)cc1)c1ccc(O)c2ccccc12	1.84
COCCOC(=O)N1C(=O)[C@@]2(c3cc(C#CC4(O)CCCCCC4)ccc31)[C@H](C(=O)Nc1nc3ccccc3s1)[C@H]1C(=O)O[C@H](c3ccccc3)[C@H](c3ccccc3)N1[C@@H]2c1ccccc1OCCO	1.73
C=CCC(OC(C)=O)[C@@H]1[C@@H](N(Cc2ccc(-c3ccccc3)cc2)C(=O)Cc2ccc(F)cc2)c2cc(OCCCO)ccc2N1C(=O)c1ccc2ccccc2c1 (some centres not stated)	0.361
CN(C)CCCC[C@@H]1NC(=O)[C@H]2C[C@@H](C(=O)NCCCCCN)[C@@H](c3cccc(OCCO)c3)N2C1=O	1.75
C=CC[C@]1(C(=O)NCc2ccccc2)N=C(c2ccc(OCCCO)cc2)O[C@H]1c1ccccc1CN=[N+]=[N-]	0.935
O=C(CS)NCCCCCNC(=O)[C@@H]1C[C@@H]2C(=O)NCC(=O)N2[C@@H]1c1ccc(O)cc1	0.559

Compound	composite z-score
C=CCC(OC(C)=O)[C@@H]1[C@@H](N(Cc2ccc(-c3cccc(C(F)(F)F)c3)o2)C(=O)c2cccc3ccccc23)c2cc(OCCCO)ccc2N1C(=O)Cc1ccc2ccccc2c1 (some centres not stated)	0.58
C=CCC(OC(C)=O)[C@@H]1[C@@H](N(Cc2ccc(-c3cccc(C(F)(F)F)c3)o2)C(=O)Cc2ccc(OC)cc2)c2cc(OCCCO)ccc2N1C(=O)c1ccc2ccccc2c1 (some centres not stated)	1.14
CC(C)CN1C(=O)[C@@]2(c3ccc([N+](=O)[O-])cc3)CC(=O)N(C3CCCCC3)[C@@H]2c2ccc(CO)cc21	-0.335
O=C1C2C=CC(C(O)C=Cc3ccc([N+](=O)[O-])cc3)N(n3cnnc3)C2C(=O)N1Cc1ccccc1 (configuration not stated)	1.38
O=C1O[C@H](c2ccccc2)[C@H](c2ccccc2)N2[C@H]1[C@@H](C(=O)NC[C@H](O)c1ccccc1)[C@]1(C(=O)Nc3ccc(C#CC4=CCCCC4)cc31)[C@H]2c1ccccc1OCCO	1.32
O=C1NC(=O)C2C1C=CC(C(O)c1ccc(I)cc1)N2Nc1ccc(Cl)cc1Cl (configuration not stated)	1.61
CC(C)CCC[C@@H](C)[C@H]1CC[C@@]2(C)C3=C(CC[C@]12C)[C@@]1(C)CC[C@H](OC(=O)c2ccc(C(F)(F)F)nc2)C(C)(C)C1CC3 (some centres not stated)	0.493
CC(C)(C)OC(=O)CC[C@]1(C(=O)NCCN2CCOCC2)COC(c2ccc(OCCCO)cc2)=N1	2.48
CN1C(=O)C2C=CC(C(O)c3ccccc3)N(N3CCCCC3)C2C1=O (configuration not stated)	2.37
CC[C@@H]1C=C(C(=O)O)[C@H](c2cccc3ccccc23)N1S(=O)(=O)c1ccc(C)cc1	1.58
C=CCNC(=O)[C@H]1[C@@H]2C(=O)O[C@@H](c3ccccc3)[C@@H](c3ccccc3)N2[C@@H](c2ccc(OCCO)cc2)[C@]12C(=O)Nc1ccc(C#CCC(C(=O)OC)C(=O)OC)cc12	1.92
C=CCN1Cc2ccccc2[C@@H]2OC(c3ccc(OCCCO)cc3)=N[C@]2(CCS(=O)(=O)c2ccccc2)C1=O	2.96
C[N+](C)(C)CCCC[C@@H]1NC(=O)[C@H]2C[C@@H](C(=O)NCCCCCCNC(=O)CS)[C@@H](c3ccc(O)cc3)N2C1=O	0.483
CC(=O)Nc1cc(Br)ccc1C(=O)NCc1ccccc1	1.18
O=C1C2C=CC(C(O)c3ccc4c(c3)OCO4)N(Nc3ccc([N+](=O)[O-])cc3)C2C(=O)N1c1ccccc1 (configuration not stated)	1.15
COc1ccc(C(O)C2C=CC3C(=O)N(C)C(=O)C3N2N(c2ccccc2)c2ccccc2)c2ccccc12 (configuration not stated)	-0.198
COc1cc2c(cc1O)C=[N+](Cc1cc3c(cc1Br)OCO3)CC2	0.0478
